In the library only some 4.1% were active in any assay of this set; here they are far more common.
DAX1 inh-1 – blocks DAX1 repression of SF-1 activated StAR promoter | inhibition, % at 6.8 µM | 370,000 compounds, 1.1% hits | HEK293T StAR-luciferase reporter, SF-1/DAX-1 repression relief;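 active means inhibition above the mean over all tested compounds plus 3 SD, cut at about 3.6% in these data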;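 further: 0% = DAX-1 cells with DMSO and 100% = cells lacking DAX-1 with DMSO; higher inhibition means more luminescence from relief of DAX-1 repression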
hcDAF-12 act – activators of H. contortus DAF-12 nuclear receptor; HEK293 hcDAF-12 lit1-tk-luc reporter, luminescence; 0% DMSO, 100% Δ7-dafachronic acid; activation, % at 6.8 µM; 370,000 compounds, 1.4% hits;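 active means activation above the mean of all tested compounds plus 3 SD, cut at about 5.5% in these data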;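 further: 100% = response to 3 µM Δ7-dafachronic acid high control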
DAX1 inh-2 – inhibitors of human orphan nuclear receptor DAX1 (NR0B1) | HEK293 Gal4-DAX1 luciferase reporter, luminescence | 340,000 compounds, 0.99% hits | inhibition, % at 6.75 µM;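 active means inhibition above the mean over all tested compounds plus 3 SD, cut at about 4.2% in these data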;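 further: 0% = DAX1-transfected cells with DMSO and 100% = empty-vector control cells with DMSO; inhibition shows as a rise in luminescence from relieved DAX1 repression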
Target sequence (P51843 207-470 limits assumed): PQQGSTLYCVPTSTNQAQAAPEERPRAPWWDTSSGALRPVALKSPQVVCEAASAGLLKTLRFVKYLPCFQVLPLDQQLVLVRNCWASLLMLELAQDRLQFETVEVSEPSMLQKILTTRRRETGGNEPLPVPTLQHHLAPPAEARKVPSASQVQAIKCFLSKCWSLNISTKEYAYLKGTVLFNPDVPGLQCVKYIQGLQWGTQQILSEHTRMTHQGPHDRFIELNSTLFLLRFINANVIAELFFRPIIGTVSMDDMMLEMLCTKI
hgDAF12 agonist – agonists of H. glycines DAF-12 nuclear receptor. HEK293 GAL4-hgDAF12 UAS-luciferase reporter, agonist luminescence; normalized to butyrate control. activation, % at 6.8 µM. 370,000 compounds, 1.8% hits. AID 687014;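 active means activation above a cutoff set at the mean of all screened compounds plus 3 SD, cut at about 10% in these data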;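 further: 0% = DMSO wells and 100% = sodium butyrate wells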
ssDAF-12 act – activates DAF-12 receptor from parasite S. stercoralis; AID 652126; 370,000 compounds, 1% hits; HEK293 ssDAF-12/GRIP1 lit1-tk-luc reporter, luminescence; % of 3 µM dafachronic acid response; activation, % at 6.8 µM;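 active means activation above the mean over all tested compounds plus 3 SD, cut at about 0.9% in these data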;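 further: 0% = DMSO-only wells and 100% = 3 µM delta7-dafachronic acid wells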
DAX1 conf – NR0B1 (human) inhibition, confirmation. shares compounds with DAX1 inh-1. HEK293T StAR-promoter luciferase reporter, SF-1/DAX-1 repression. inhibition, % at 6.8 µM. 2,400 compounds, 87% hits. AID 652134;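 active means inhibition above the average of every tested compound plus 3 SD, cut at about 3.8% in these data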;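 further: 0% = DAX-1 cells with DMSO and 100% = no DAX-1 control cells with DMSO; active compounds raise luminescence by relieving repression of the StAR reporter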
SF1 AF2mut Luc – counter-screen for DAX1 inhibitors: nonselective inhibitors with SF-1 AF2 mutant | inhibition, % at 6.8 µM | shares compounds with DAX1 inh-1 | HEK293 StAR-luciferase, luminescence | 2,400 compounds, 78% hits | AID 652136;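 active means inhibition above the mean of all tested compounds plus 3 SD, cut at about 3% in these data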;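 further: 0% = DAX-1 transfected cells with DMSO and 100% = cells without DAX-1 with DMSO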
LXRb hcDAF ctr – activates human LXR-beta, counter-screen for hcDAF-12 agonists; AID 743027; activation, % at 6.8 µM; shares compounds with hcDAF-12 act; 3,400 tested, under 10 active; HEK293 Gal4-LXR tk-luc reporter, luminescence, 24 h; normalized: DMSO 0%, positive control 100%;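 active means mean percent activation of the reporter above a cutoff set as the average over tested compounds plus their standard deviation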
hcDAF12 conf – confirmation of H. contortus DAF-12 agonists; shares compounds with hcDAF-12 act; HEK293 hcDAF-12 lit1-tk-luc reporter, luminescence; % of Δ7-dafachronic acid response; activation, % at 6.8 µM; 3,400 compounds, 61% hits; AID 743032;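 active means mean activation across triplicate tests above the threshold derived from the earlier primary screen, cut at about 5.5% in these data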;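 further: 0% = DMSO only wells and 100% = 3 µM Δ7-dafachronic acid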
hgDAF12 conf – hgDAF-12 agonism, confirmation assay. activation, % at 6.8 µM. shares compounds with hgDAF12 agonist. 3,300 compounds, 80% hits. HEK293 GAL4-hgDAF12 luciferase reporter, agonist mode; percent of butyrate response;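 active means mean activation over triplicate wells above the hit cutoff derived from the earlier primary screen, cut at about 11% in these data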;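 further: 0% = DMSO low control and 100% = 2 mM sodium butyrate high control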
LXRb DAF12 ctr – LXR-beta agonism as DAF-12 counter-screen; HEK293 Gal4-LXR luciferase reporter, 24 h; 3,300 tested, under 10 active; activation, % at 6.8 µM; shares compounds with hgDAF12 agonist;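 active means mean activation of the triplicate above a set limit carried over from the primary screen, none filed active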
Starred values were filed as active, the others as inactive; nt = no result given.

SMILES	DAX1 inh-1	hcDAF-12 act	DAX1 inh-2	hgDAF12 agonist	ssDAF-12 act	DAX1 conf	SF1 AF2mut Luc	LXRb hcDAF ctr	hcDAF12 conf	hgDAF12 conf	LXRb DAF12 ctr
O=C1C(C=Nc2ccc(F)cc2)=C(O)c2ccccc21	5.3*	8.9*	0	22*	1	19*	8.7*	2	9.5*	20*	1
O=C1C(=Cc2ccccc2Cl)CCc2ccccc21	6.5*	10*	nt	23*	1	6.7*	3	2	5.9*	16*	1
CC(NC(=O)c1ccccc1F)c1nnc(SCC(=O)NC2=NCCS2)n1C (configuration not stated)	0	-2	1	1	-1	nt	nt	nt	nt	nt	nt
COc1cc(OC)cc(C(=O)NCC(=O)OCc2nc3ccccc3s2)c1	4.8*	11*	6.9*	14*	1.8*	13*	7.4*	1	11*	13*	0
CC(=O)N(c1ccccc1)c1nnc(-c2cnc(C)cn2)s1	8.4*	5	3	14*	0	9.5*	9.2*	nt	nt	11*	0
COCCCN1C(=O)C(CC(=O)NCc2cccs2)CC(C(=O)N(C)C)=C1C (configuration not stated)	0	0	0	1	-1	nt	nt	nt	nt	nt	nt
Cc1ccc(NC(=O)CCNS(=O)(=O)c2ccc3[nH]c(=O)oc3c2)cc1F	0	0	0	2	0	nt	nt	nt	nt	nt	nt
COc1cccc(C(=O)Nc2ccc3c(C)cc(=O)oc3c2)c1	17*	6.1*	1	13*	1.0*	14*	10*	nt	nt	21*	1
COc1ccc(-c2cc(C)nc3c(-c4ccccc4)cnn23)cc1	12*	5	0	14*	0	15*	7.8*	nt	nt	9	1
Fc1ccc(Nc2ccc3ccccc3n2)c(F)c1	9.7*	9.8*	-2	15*	1.0*	14*	9.4*	2	9.4*	20*	1
c1ccc(Cc2c(C3CCCCC3)nc3c4ccccc4ccn23)cc1	6.1*	11*	nt	18*	2.1*	6.1*	4.0*	1	8.0*	20*	1
CCSc1ccc(-c2ccc(C)cc2)nn1	11*	11*	1	20*	0	17*	7.4*	2	6.1*	17*	1
CCOC1=C2CN(S(=O)(=O)c3ccc(C)cc3)C(c3ccccc3)CC2N(S(=O)(=O)c2ccc(C)cc2)C(c2ccc(Br)cc2)C1 (configuration not stated)	0	0	nt	-4	-1	nt	nt	nt	nt	nt	nt
O=c1c2ccccc2oc2c1oc1ccccc12	6.6*	5	3	15*	0	7.3*	6.5*	nt	nt	13*	0
COc1ccc(C(=O)/C=C/Nc2cccc(O)c2)cc1	6.0*	8.2*	-1	19*	1.2*	14*	8.1*	2	12*	27*	2
O=C(COc1ccccc1)Nc1cc(S(=O)(=O)N2CCOCC2)ccc1N1CCCC1	-2	-1	0	-2	-1	nt	nt	nt	nt	nt	nt
COC(=O)C1=C(C)N(CC(C)C)C(=S)NC1c1cccc(Br)c1 (configuration not stated)	1	-1	nt	-1	-1	nt	nt	nt	nt	nt	nt
CCc1ccc(NC(=O)C/C(C)=N/NC(=O)COc2ccccc2C)cc1	0	1	0	2	-1	nt	nt	nt	nt	nt	nt
COC(=O)[C@]12CCCCC=C1N(Cc1cccc3ccccc13)C(=O)[C@H](CC(=O)NCc1ccc(OC)c(OC)c1)C2	-8	-6	nt	-16	-3	nt	nt	nt	nt	nt	nt
Cc1ccn2cc(-c3cc4ccccc4oc3=O)nc2c1	12*	11*	0	24*	1.7*	12*	4.7*	1	6.9*	12*	1
COc1cccc(N=c2oc3ccc(OC)cc3cc2-c2nc3ccccc3[nH]2)c1	4.7*	15*	2	16*	3.6*	-1	-2	0	6.3*	7	0
CC(=O)NCc1ccc(-c2nc3ccccc3s2)cc1	6.9*	4	1	15*	-1	16*	6.7*	nt	nt	15*	1
CC(=O)c1ccc(N2CCN(C(=O)COc3ccccc3F)CC2)c(F)c1	0	-2	0	-1	-1	nt	nt	nt	nt	nt	nt
CC1Cc2ccccc2N1C(=O)/C=C/c1cccc(F)c1 (configuration not stated)	6.1*	5	3	16*	1	7.6*	6.9*	nt	nt	16*	1
O=C(Nc1nc2ccccc2s1)c1cc2c(s1)-c1ccccc1OC2	0	-1	3	3	0	nt	nt	nt	nt	nt	nt
SMILES	DAX1 inh-1	hcDAF-12 act	DAX1 inh-2	hgDAF12 agonist	ssDAF-12 act	DAX1 conf	SF1 AF2mut Luc	LXRb hcDAF ctr	hcDAF12 conf	hgDAF12 conf	LXRb DAF12 ctr
CC1CCN(c2ccc(NC(=O)c3ccc(Br)o3)cc2)CC1	14*	4	1	20*	0	11*	9.6*	nt	nt	18*	1
Cn1c(-c2ccccc2)c(/C=N/NC(=O)c2ccc(O)cc2)c2ccccc21	4.5*	1	8.7*	14*	0	12*	7.6*	nt	nt	22*	0
Nc1ccccc1C(=O)NNC1=C(C(=O)C(F)(F)F)CCC1	7.2*	9.2*	15*	17*	0	13*	6.5*	0	1	18*	0
COc1cccc(-c2c(-c3cc(OC)cc(OC)c3)n(C)c3ccc(-c4cnc(N5CCOCC5)nc4)cc23)c1	0	0	1	0	0	nt	nt	nt	nt	nt	nt
Cc1c(C(=O)OC2CCC(C)CC2)[nH]c2c1C(=O)CCC2 (configuration not stated)	7.3*	4	5.8*	15*	0	15*	5.9*	nt	nt	21*	1
COc1ccc(OCc2cc(C(=O)N3CCOCC3)no2)c(Cl)c1	7.4*	3	0	13*	0	9.8*	7.5*	nt	nt	15*	1
CCOCc1nnc(NC(=O)c2cccc(OC)c2)s1	2	2	2	4	0	nt	nt	nt	nt	nt	nt
O=C(NN=Cc1ccc(Cl)cc1Cl)c1ccccc1	5.5*	3	3	17*	1	11*	5.8*	nt	nt	16*	1

Source: PubChem BioAssay
